Data taken from PubChem BioAssay (NCATS).
Records with an inconclusive call do not appear. Values without a mark were called inactive. The call rests on the fitted dose curve; in most records, active means well fitted curve in the direction sought with a large enough effect in the signal ratio, with a control signal flat (not every such curve was filed as active); inconclusive means small, poorly fitted or top-dose-only effect, or effect the other way, or a change in a side signal; inactive means no such curve, though single readings can be large or run the other way; the % refers to the signal ratio.

Biological target: Tyrosine-protein phosphatase non-receptor type substrate 1 (Homo sapiens) + Leukocyte surface antigen CD47 (Homo sapiens) (UniProt P78324+Q08722)
Sequence (P78324 whole entry, looked up): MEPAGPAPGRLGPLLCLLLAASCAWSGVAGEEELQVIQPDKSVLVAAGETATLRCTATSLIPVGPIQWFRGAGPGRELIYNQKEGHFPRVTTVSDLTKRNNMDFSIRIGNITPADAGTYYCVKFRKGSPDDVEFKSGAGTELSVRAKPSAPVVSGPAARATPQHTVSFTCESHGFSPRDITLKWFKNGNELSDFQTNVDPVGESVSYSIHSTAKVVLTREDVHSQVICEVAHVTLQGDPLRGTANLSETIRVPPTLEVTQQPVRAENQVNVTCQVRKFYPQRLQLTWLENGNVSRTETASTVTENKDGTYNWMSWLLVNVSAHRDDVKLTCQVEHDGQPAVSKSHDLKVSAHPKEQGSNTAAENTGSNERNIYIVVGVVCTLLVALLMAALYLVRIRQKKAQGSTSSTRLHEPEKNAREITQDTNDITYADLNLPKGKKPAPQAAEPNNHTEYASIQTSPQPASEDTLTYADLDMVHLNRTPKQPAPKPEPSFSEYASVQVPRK
Sequence (Q08722 whole entry, looked up): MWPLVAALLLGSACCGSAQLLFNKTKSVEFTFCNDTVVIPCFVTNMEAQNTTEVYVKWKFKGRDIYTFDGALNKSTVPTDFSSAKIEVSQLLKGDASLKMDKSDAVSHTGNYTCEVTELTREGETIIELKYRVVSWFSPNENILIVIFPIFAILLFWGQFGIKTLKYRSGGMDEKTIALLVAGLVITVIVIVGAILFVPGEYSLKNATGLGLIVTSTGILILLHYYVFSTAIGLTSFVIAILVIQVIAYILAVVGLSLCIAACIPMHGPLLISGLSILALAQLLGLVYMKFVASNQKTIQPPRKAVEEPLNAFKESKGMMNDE
Assay: CD47-SIRPalpha protein protein interaction - LANCE assay qHTS validation (AID 1347057); further: 0% is about no effect
Settings: Recombinant CD47-His / biotin-SIRPalpha, TR-FRET ratio; series mostly up to 38.3 µM; activity change, negative = inhibition: at the top concentration
Text: SIRPalpha is a myeloid cell expressed immunomodulatory receptor that binds the tumor expressed immune checkpoint CD47. Therapeutic disruption of this interaction leads to immune-mediated tumor rejection. This assay was used to quantitate CD47-SIRPalpha binding biochemically and evaluate chemical libraries for novel CD47-SIRPalpha inhibitors. To recapitulate the biological interaction of CD47 and SIRPalpha, we designed expression constructs to produce their recombinant, soluble, extracellular interaction domains. CD47 was produced with an N-terminal 6His tag. SIRPalpha was produced with an N-terminal Avi-Tag for site-specific biotin incorporation. The CD47-SIRPalpha interaction was measured by TR-FRET using affinity tag linked reagents (anti-6His-Eu donor and streptavidin-APC acceptor). SIRPalpha without biotin incorporation was used as a positive control inhibitor.
PROTOCOL TABLE (as described by Miller, T. et al. 2019)
SEQUENCE No. (e.g., 1, 2, 3, etc.); […] (e.g., Cells, Incubation, Reagent, etc.); VALUE and DESCRIPTION.
1a. Reagent. 3 uL CD47-His (12.5 nM) and Anti-His Eu Donor reagent (3 nM) added to respective wells in Assay buffer; white/solid bottom high base, med bind 1536-well plates (Greiner 789075)
1b. Reagent. 2 uL Assay buffer negative control for background fluorescence
2. Reagent. 23 nL library compounds (7-pt, 1:4 intraplate titration series) or DMSO control transferred by Pin Tool
3. Centrifuge. Centrifuge plate for 30 s at 1000 RPM
4. Incubation.#Incubate reagents at room temperature for 30 min, protected from light
5. Reagent. 2 uL SIRPalpha-biotin (100 nM) in Assay buffer
6. Incubation.#Incubate reagents at room temperature for 30 min, protected from light
7. Reagent. 1 uL SAV-APC (26 nM) acceptor reagent added to respective wells
8. Centrifuge. Centrifuge plate for 30 s at 1000 RPM
9. Incubation. Incubate reagents at room temperature for 30 min, protected from light
10. Detector. Measure Top TR-FRET on EnVision (Eu/APC filter set); calculate ratio Ch1/Ch2
1. Assay buffer composition.#Phosphate buffered saline (PBS; 10 mM Phosphate, 137 mM NaCl, and 2.7 mM KCl; pH 7.4), 0.05% IGEPAL CA-630
2. 23nL of […] library compounds (7 plates) or DMSO vehicle control transferred to 9 Greiner white/solid bottom high base, TC plates in 7 interplate 1:5 titrations (see Yasgar, A. et al. 2008) with Pintool. Two of the 9 plates are DMSO-only in compound field at beginning and end of compound library-treated plates.
10. Detector settings#Mirror = LANCE/DELFIA Dual Enh; Ex. Filter = UV2[TRF] 320; Em. Filter = APC 665; 2nd Em. Filter = Europium 615; Measurement h = 6.5; Ex. light (%) = 100; Delay = 60 us; Window t = 100 us; No. Seq. windows = 1; Time between flashes = 2000us; No. of flashes = 100; No. of flashes for 2nd detector = 100; Calculation: "Ratio Ch1/Ch2"

Row | SMILES | activity change, negative = inhibition
1 | Cn1cnc([N+](=O)[O-])c1Sc1ncnc2nc[nH]c12 | 1.8%
2 | CS(=O)(=O)c1cccc(CNc2nc(Nc3ccc4c(c3)CCC(=O)N4)ncc2C(F)(F)F)c1 | -5.24%
3 | O=c1[nH]cnc2[nH]ncc12 | 0.915%
4 | NCCc1ccc(O)c(O)c1 | 0.541%
5 | O=C1CCC(N2C(=O)c3ccccc3C2=O)C(=O)N1 (stereo not given) | -0.488%
6 | CCc1cncnc1N1CCN(Cc2nc3ccc(C(F)(F)F)cc3[nH]2)CC1 | -1.45%
7 | CC(C[N+](C)(C)C)OC(N)=O (stereo not given) | 1.45%
8 | NC[C@H](O)c1ccc(O)c(O)c1 | -0.705%
9 | O=NN(CCCl)C(=O)NCCCl | 0.143%
10 | CC(=O)Oc1ccccc1C(=O)O | 0.929%
11 | C1COC(NC(C2CC2)C2CC2)=N1 | 1.85%
12 | Cc1cn[nH]c1 | 0.968%
13 | Cc1cnc(NC(=O)C2=C(O)c3ccccc3S(=O)(=O)N2C)s1 | 0.984%
14 | Cc1cc2c(C(C)C)c(O)c(O)c(C=O)c2c(O)c1-c1c(C)cc2c(C(C)C)c(O)c(O)c(C=O)c2c1O | -0.0359%
15 | Cc1oncc1C(=O)Nc1ccc(C(F)(F)F)cc1 | 1.87%
16 | CC(C)(Sc1ccc(CCN(CCCCC2CCCCC2)C(=O)NC2CCCCC2)cc1)C(=O)O | 0.453%
17 | CCOC(=O)N1CCC(=C2c3ccc(Cl)cc3CCc3cccnc32)CC1 | 0.718%
18 | Cc1[nH]c(=O)c(C#N)cc1-c1ccncc1 | 2.35%
19 | Nc1ccc(S(=O)(=O)Nc2ccnn2-c2ccccc2)cc1 | 1.1%
20 | CCCc1nn(C)c2c(=O)[nH]c(-c3cc(S(=O)(=O)N4CCN(C)CC4)ccc3OCC)nc12 | -1.96%

Row | SMILES | activity change, negative = inhibition
21 | c1ccc([C@H]2CN3CCSC3=N2)cc1 | -0.557%
22 | Cc1[nH]c(=O)c(C#N)cc1-c1ccc2nccn2c1 | 1.98%
23 | NS(=O)(=O)c1cc2c(cc1Cl)NC=NS2(=O)=O | 0.79%
24 | Cc1ccccc1C(OCCN(C)C)c1ccccc1 (stereo not given) | 2.01%
25 | NNCCc1ccccc1 | 2.82%
26 | Nc1nc2c(ncn2COCCO)c(=O)[nH]1 | 1.76%
27 | O=C1CCc2cc(OCCCCc3nnnn3C3CCCCC3)ccc2N1 | 1.19%
28 | O=c1n(CCCN2CCN(c3cccc(Cl)c3)CC2)nc2ccccn12 | 0.835%
29 | Oc1ccc(C2CNCCc3c2cc(O)c(O)c3Cl)cc1 (stereo not given) | 0.89%
30 | CCC(C)N(C)C(=O)c1cc2ccccc2c(-c2ccccc2Cl)n1 (stereo not given) | 2.02%
31 | Cc1cccc(-c2[nH]c(C(C)(C)C)nc2-c2ccc3nccnc3c2)n1 | -0.2%
32 | CCCC(CCC)C(=O)O | 1.82%
33 | CC(C)(C)NCC(O)c1ccc(O)c(CO)c1 (stereo not given) | -0.241%
34 | O=C(Nc1nc2ccccc2n1CCN1CCOCC1)c1cccc([N+](=O)[O-])c1 | -0.741%
35 | N[C@@H]1CONC1=O | 2.36%
36 | NC(=O)c1cnccn1 | 0.0233%
37 | OC(CN1CCC(Cc2ccc(F)cc2)CC1)c1ccc(Cl)cc1 (stereo not given) | 0.791%
38 | CC(C)C[C@H](NC(=O)[C@@H](O)[C@H](N)Cc1ccccc1)C(=O)O | 0.835%
39 | NC(N)=NC(=O)c1nc(Cl)c(N)nc1N | 0.319%
40 | CC(C)NCC(O)COc1ccc(COCCOC(C)C)cc1 (stereo not given) | -0.0879%
